From PubChem BioAssay (NCI)
The panel holds about 83,000 compounds, 20% with a hit somewhere; the sample as a whole holds those more often.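 Percent growth is the endpoint: 0 to 100 indicates growth inhibition (40 means 60% inhibition), 0 means no net growth, and negative values indicate cell death.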 Unmarked numbers belong to inactive results. Active and inactive are the calls of the source. The calls were made as follows: active = growth percent below 10; inactive = the rest.

system: HL-60(TB) leukemia; experiment: NCI-60 one-dose screen, 48 h (100 = growth as untreated, 0 = no growth, -100 = all killed); details: 10 µM unless noted

Compound	growth
O=S(=O)(Nc1ccc(-n2cnc3cc(-c4ccc(O)cc4)ccc32)cc1)C1CC1	56.9%
C=CCn1c(SCC(=O)Nc2ccc(C(=O)/C=C/c3ccc(Cl)cc3)cc2)nnc1-c1c[nH]c2ccccc12	87.5%
COc1ccc(S(=O)(=O)n2cc(C=O)c3ccccc32)c(OC)c1	4.32% (active)
O=C(NNc1nc2cc(F)ccc2n2c(CN3CC4(COC4)C3)ccc12)c1cnccn1	-30.1% (active)
Nn1c(=O)n(-c2cccc(C(F)(F)F)c2)c(=O)c2cc(-c3ccc(F)cc3F)ccc21	-45.9% (active)
CC(Nc1ncnc2ccc(-c3cnc(N)nc3)cc12)c1ccccc1 (centres undefined)	35.3%
C=CCN(C)S(=O)(=O)/N=C1\NC(=O)NC1=C(Cl)Cl	-51.7% (active)
CCN(CC)c1ccc(/C=N/NC(=O)c2ccc(NS(C)(=O)=O)cc2)c(O)c1	0.843% (active)
Cc1occc1-c1nc2s/c(=C\c3cn(-c4ccccc4)nc3-c3ccccc3)c(=O)n2n1	102%
COCCNc1ccc2ncc(C#Cc3cncc(C(=O)Nc4ccc(CN5CCN(C)CC5)c(C(F)(F)F)c4)c3)n2n1	0.694% (active)
CC(=O)N1N=C(c2cccc(-n3cccc3)c2)CC1c1cccc(F)c1 (centres undefined)	108%
CC(C)(C)OC(=O)Nc1ccc(-c2cccc(Oc3ccc4nnc(Cl)n4n3)c2)cc1	64%
Oc1c(Cl)cc(Cl)c2ccc(CN3CCCCC3)nc12	32.9%
CCOP(=O)(OCC)OC[C@]12CCC(C)(C)C=C1[C@H]1CC[C@@H]3[C@@]4(C)CC[C@H](OP(=O)(OCC)OCC)C(C)(C)[C@@H]4CC[C@@]3(C)[C@]1(C)CC2	-22.1% (active)
c1ccc(C(c2nc3ncncc3[nH]2)N2CSc3nc4ncncc4n3C2)cc1 (centres undefined)	39.8%
COc1cccc2cc(-c3cc4ccccc4[nH]3)/c(=N\NC(=O)c3ccc(Cl)cc3)oc12	-11.8% (active)
O=S(=O)(Nc1ccc2c(c1)OCO2)c1ccc(-c2cnc(C3CC3)o2)cc1	3.52% (active)
CC1=C(C)C(=O)C(Nc2cccc(C(=O)OC(C)(C)C)c2)=CC1=O	71%
CC(C)(C)OC(=O)NCc1ccc(CNc2c([N+](=O)[O-])cnc3ccccc23)cc1	49.1%
O=C(Nc1cccc(Cl)c1)Nc1nc2ccc([N+](=O)[O-])cc2o1	0.103% (active)

Compound	growth
C=C(C=O)[C@@H]1CC[C@]2(COC(C)=O)CC[C@]3(C)C(CC[C@@H]4[C@@]5(C)CC[C@H](OC(C)=O)C(C)(C)[C@@H]5CC[C@]43C)[C@@H]12 (some centres undefined)	-10.9% (active)
Brc1cc(-c2cc(-c3ccc4c(c3)OCCO4)[nH]n2)cs1	24%
CCCC(=O)NC(c1cccnc1)c1cc(C(C)(C)C)c2cccnc2c1O (centres undefined)	-13.7% (active)
COc1ccc(Oc2ccc(/C=N/NC(=O)CSc3nc4ccccc4c(=O)n3-c3ccc(Cl)cc3)cc2)cc1	104%
CCOc1ccc(NC2=C(Cl)C(=O)c3nc(C)ccc3C2=O)cc1	-46.4% (active)
O=C(NNc1nc2cc(F)c(F)cc2n2cccc12)c1ccncn1	0.0559% (active)
O=C(NNc1nc2cc(F)cc(F)c2n2cccc12)c1cnccn1	-25% (active)
CCc1nnc(NC(=O)c2cc(-c3ccc(Cl)cc3Cl)oc2C)s1	88.5%
Cn1ccnc1C(=O)/C=C/C=C/c1ccc(C(=O)Nc2ccc(F)cc2)cc1	13.3%
c1n[nH]cc1-c1nc2ccc3[nH]ncc3c2c2c1CCCC2	22.5%
COc1cc(/C=C/C(=O)c2ccc(NC(=O)CSc3nnc(-c4ccc5nc(-c6ccccc6)[nH]c5c4)o3)cc2)cc(OC)c1OC	69%
CCOC(=O)c1ccc(N/C=C/C(=O)c2ccccc2)cc1	84.3%
CN1CCN(c2ccc(Nc3nc(NCCCNS(=O)(=O)c4ccc(F)cc4)c4sccc4n3)cc2)CC1	28.8%
O=C1CSC(=O)N1Cc1cc2ccccc2nc1Cl	101%
Cc1[nH]c(C(=O)Nc2ccccc2OCc2cccc(C(=O)N3CCC[C@@H](N)C3)c2)c(Cl)c1Cl	-67.7% (active)
CCOC(=O)c1cccnc1Nc1ccc(NC(=O)Nc2ccc(Cl)c(C(F)(F)F)c2)cc1	29.4%
Cc1ccc(NC(=O)c2ccc(CN3CCOCC3)c(C(F)(F)F)c2)cc1Oc1ccc(-c2[nH]nc3ncnc(N)c23)cc1	80.9%
CN1CCN(c2ccc(NC(=O)Nc3ccc4c(ccn4-c4cccc(C(N)=O)n4)c3)cc2C(F)(F)F)CC1	66.1%
CN(C)S(=O)(=O)c1ccc(-c2nc(C(Cl)Cl)nc3cc(-c4ccccc4)nn23)cc1	71.1%
